Rows were chosen to be rich in hits. Some 1% of all compounds tested hit in one or more screens of this group.
C-LANA FP = inhibitors of KSHV LANA C-terminal domain DNA binding; inhibition, % at 9 µM; hit rate 0.078% among 340,000; AID 504423; MBP-C-LANA/FAM-LBS DNA binding, fluorescence polarization;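 active = highest replicate inhibition at or above 60% at 9 µM, even if other replicates fall short; inactive = all replicates below 60% inhibition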;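 note: 0% = neutral control wells and 100% = 4 µM acridine orange control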
cardiac RTF act = increases calcium sensitivity of human cardiac regulated thin filaments | hit rate 0.24% among 340,000 | activation, % at 7.2 µM | IANBD-labeled TnC RTF fluorescence at EC20 calcium; 0% EC20 calcium, 100% full calcium;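 active = activation above the mean over all tested compounds plus 3 SD, cut at about 30% in these data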;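 note: rise in fluorescence read as greater calcium sensitivity of cardiac thin filaments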
LANA-H2A inh = blocks KSHV LANA binding to histone H2A/H2B; Q9QR71; cell-free LANA-H2A/H2B peptide, fluorescence polarization; inhibition, % (no concentration beside the values); hit rate 0.6% among 320,000; in the data active = inhibition mostly above about 10%, no sharp cut-off; inactive = mostly below about 6.7%
Target sequence (Q9QR71 whole entry, looked up): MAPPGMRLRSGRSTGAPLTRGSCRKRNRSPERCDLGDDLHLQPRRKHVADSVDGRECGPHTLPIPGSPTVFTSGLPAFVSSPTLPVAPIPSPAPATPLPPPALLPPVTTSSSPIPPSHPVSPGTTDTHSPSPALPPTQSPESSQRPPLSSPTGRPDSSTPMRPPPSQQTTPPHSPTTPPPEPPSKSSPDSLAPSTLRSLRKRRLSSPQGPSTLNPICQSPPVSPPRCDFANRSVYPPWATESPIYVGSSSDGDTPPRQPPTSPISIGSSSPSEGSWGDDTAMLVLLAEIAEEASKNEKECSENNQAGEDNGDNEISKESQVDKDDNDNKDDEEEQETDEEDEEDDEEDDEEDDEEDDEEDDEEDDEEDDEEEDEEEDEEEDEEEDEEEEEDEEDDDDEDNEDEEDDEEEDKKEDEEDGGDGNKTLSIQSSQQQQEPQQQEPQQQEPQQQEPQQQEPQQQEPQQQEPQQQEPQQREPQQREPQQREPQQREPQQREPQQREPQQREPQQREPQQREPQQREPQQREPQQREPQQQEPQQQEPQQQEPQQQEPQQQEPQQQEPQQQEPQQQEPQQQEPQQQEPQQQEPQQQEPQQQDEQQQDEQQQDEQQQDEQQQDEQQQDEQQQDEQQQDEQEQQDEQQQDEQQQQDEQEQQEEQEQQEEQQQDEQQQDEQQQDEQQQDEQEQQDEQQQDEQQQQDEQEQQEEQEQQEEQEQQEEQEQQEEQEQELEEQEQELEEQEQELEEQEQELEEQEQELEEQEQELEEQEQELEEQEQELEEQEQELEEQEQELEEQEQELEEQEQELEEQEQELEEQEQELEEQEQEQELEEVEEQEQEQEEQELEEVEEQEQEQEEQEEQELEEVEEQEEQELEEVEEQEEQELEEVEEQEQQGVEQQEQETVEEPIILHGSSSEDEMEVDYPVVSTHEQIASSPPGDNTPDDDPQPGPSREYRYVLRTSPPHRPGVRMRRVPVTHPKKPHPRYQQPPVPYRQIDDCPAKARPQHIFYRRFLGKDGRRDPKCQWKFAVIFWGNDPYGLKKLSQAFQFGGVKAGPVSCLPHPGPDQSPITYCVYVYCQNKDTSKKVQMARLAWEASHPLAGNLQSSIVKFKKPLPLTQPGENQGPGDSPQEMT
Keap1 Nrf2 FP = Keap1-Nrf2 (human) interaction inhibition. Q14145. AID 504523. hit rate 0.15% among 340,000. Keap1 Kelch-Nrf2 peptide fluorescence polarization, 1536-well. inhibition, % at 9.4 µM; in the data active = inhibition above about 12%;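 note: human Keap1 Kelch domain with fluorescein labeled Nrf2 9mer peptide probe; 0% = neutral control wells and 100% = peptide positive control; higher means more block of Keap1 binding to Nrf2 peptide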
RTF Ca sens inh = cardiac RTF calcium desensitization | hit rate 0.12% among 340,000 | IANBD-labeled cardiac RTF, Ca2+ fluorescence | inhibition, % at 7.15 µM;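 active = inhibition above the mean inhibition of all tested compounds plus 3 SD, cut at about 17% in these data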;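 note: assay run at fixed EC70 calcium of 1.6 mM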
RTF inh confirm = confirmation of inhibitors of cardiac thin filament calcium sensitivity; AID 504635; shares compounds with RTF Ca sens inh; hit rate 8% among 360; inhibition, % at 7.15 µM; reconstituted cardiac thin filaments, calcium sensitivity fluorescence; in the data active = inhibition above about 18%
Active calls of the source: *; i = inactive; nt = no result given; + = active, no number; ! = not confirmed by another sample.

SMILES	C-LANA FP	cardiac RTF act	LANA-H2A inh	Keap1 Nrf2 FP	RTF Ca sens inh	RTF inh confirm
CCOC(=O)c1ccc(NC(=S)N(CCCN2CCN(CC)CC2)Cc2cccs2)cc1	1	-4	0	0	17*	-2
CCOC(=O)CNC(=O)c1c(C)nn(-c2ccccc2)c1Cl	2	-1	3	-1	18*	-2
COc1ccc2c(c1OC)C(=O)N(c1ccc(C)c(C)c1)C2=O	-1	6	-3	-1	-7	nt
CC(C)Cn1c(/C=C/c2ccco2)nc2ccccc21	1	8	-6	-3	18*	-5
COc1ccc(NC(=S)N(Cc2ccccn2)Cc2ccccc2Cl)cc1	0	3	2	3	17*	2
CN(C)CCNC(=O)CNC(=S)N(Cc1ccccc1)Cc1cccnc1	1	1	-2	-6	3	nt
O=C(O)C1(O)C[C@@H](O)C(O)[C@H](O)C1 (stereo not given in full)	0	3	nt	1	-14	nt
Cc1cccc(-n2c(C)cc(/C=C3\C(=N)N4N=C(CC(C)C)SC4=NC3=O)c2C)c1	2	3	-1	0	3	nt
Cn1cccc1C(=O)NCCc1ccccc1	1	9	5	-1	-5	nt
C=CCn1c(SCC(=O)N(CC)C2CCS(=O)(=O)C2)nc2scc(-c3ccccc3)c2c1=O (stereo not given)	-2	-6	nt	-4	4	nt
CCc1cccc(C)c1NC(=O)c1cc(C)oc1C	1	-5	2	-2	-22	nt
CC1(C)OC(C)(C)/C(=C/Nc2ccc(O)cc2)C1=O	0	-8	0	-5	190*	-2
COc1ccc(C(=O)c2ccccc2O)c(O)c1	0	-6	2	1	17*	-3
Cc1ccc(C2=CC(c3ccc(C)cc3)n3ncnc3N2)cc1 (stereo not given)	0	1	-2	1	-11	nt
O=C(NC1CC2CCC(C1)N2Cc1ccccc1)c1ccccc1Br (stereo not given)	0	-2	0	-3	-3	nt
Nc1c(S(=O)(=O)c2cccs2)c2nc3ccccc3nc2n1/N=C/c1cccc(O)c1	3	-6	-1	1	20*	6
Cc1c(Cl)cccc1NS(=O)(=O)c1ccc2c(c1)C1C=CCC1C(c1ccc(C(=O)O)cc1)N2 (stereo not given)	111*	-33	4	-3	31*	-14
Cc1cccc(C)c1NC(=O)COC(=O)c1ccc2c(c1)OCO2	-1	14	1	-4	-24	nt
Cc1cc(C)cc(OCC(=O)OCC(=O)N2CC(=O)Nc3ccccc32)c1	0	-3	4	-7	-18	nt
COCCOC(=O)/C(=C/c1ccc(OC(=O)c2ccccc2)cc1)C(C)=O	-2	16	2	-10	25*	3
Cc1cc(S(=O)(=O)N2CCN(CC(=O)NCCc3cccs3)CC2)ccc1Br	3	-3	+	-9	-6	nt
C/C=C(\C)CN1CCN(c2ccc(C)cc2)CC1	2	-2	-1	-5	2	nt
CC1(C)C(/C=C/C=C/C=C/C=C2\N(CCCCS(=O)(=O)O)c3ccc4ccccc4c3C2(C)C)=[N+](CCCCS(=O)(=O)[O-])c2ccc3ccccc3c21	27	-11	10	-8	20*	-46
CCOC(=O)C1=C(C)Nc2sc(C(=O)c3ccc(OC)cc3)c(N)c2C1c1ccc(C(=O)OC)cc1 (stereo not given)	-2	5	2	-1	-12	nt
COc1ccc(CNC(=O)CCCCCNc2nc(=S)[nH]c3ccccc23)cc1	1	3	0	-1	18*	-5
SMILES	C-LANA FP	cardiac RTF act	LANA-H2A inh	Keap1 Nrf2 FP	RTF Ca sens inh	RTF inh confirm
O=C(O)c1ccc2c(c1)[C@@H]1C=CC[C@@H]1[C@H](c1ccccn1)N2	98*	-37	3	6	86*	22*
CCCc1c(O)nc(SC2CC(=O)N(c3ccc(OC)cc3)C2=O)[nH]c1=O (stereo not given)	-5	-1	6	-4	17*	-2
Cc1cc(NC(=O)CN2CCN(c3ncccn3)CC2)no1	0	1	-2	-1	21*	-2
CC(=O)c1ccc(NC(=O)c2noc(C(C)C)c2[N+](=O)[O-])cc1	-1	-6	2	-5	188*	-3
CCC(C)n1c(C)cc(=O)n1C(C)CC (stereo not given)	-1	-3	nt	-4	-9	nt
O=C(O)c1ccc2nc(-c3ccco3)c(-c3ccco3)nc2c1	30	-30	nt	5	47*	70*
C[C@H](O)CC(=O)O	0	-8	1	-3	19*!	-3
COc1ccc(N2C(=O)CSC2c2ccccc2[N+](=O)[O-])cc1 (stereo not given)	2	0	+	-1	19*	1
O=C(N/N=C/c1cn(Cc2cccc(F)c2)c2ccccc12)c1cc(O)cc(O)c1	19	-15	-2	0	21*	6
O=C(COc1ccc(Br)cc1Br)NC(=S)N1CCCc2ccccc21	0	0	-1	-2	17*	-3
Fc1ccc([C@@H]2CCNC[C@H]2COc2ccc3c(c2)OCO3)cc1	2	-1	4	-2	20*!	-2
O=C(CN(C(=O)c1csnn1)c1cccc2ccccc12)NCc1ccccc1	-1	-1	4	-2	11	nt
CCN(CC)S(=O)(=O)c1cc(NC(=O)COC(=O)c2sc3ccccc3c2Cl)ccc1C	0	6	-2	-1	9	nt
COc1cccc2sc3cc(NCc4ccc(C)o4)ccc3c(=O)c12	2	-2	2	-1	-11	nt
C[C@]12CCC3c4ccc(O)cc4CCC3C1CC/C2=N\N (stereo not given in full)	1	10	1	-4	-4	nt
NNC(=O)c1ccc(COc2ccc3c(c2)CCC3)cc1	-1	2	5	4	17*	0
Cn1c(/C(C#N)=C/c2cccc(O)c2)nc2ccccc21	1	0	-3	-8	-14	nt
COc1cc(C(c2c(O)cc(C)[nH]c2=O)c2c(O)cc(C)[nH]c2=O)ccc1O	0	-2	4	4	1	nt
COc1cc(/C=C2\SC(=S)N(Nc3ncc(C(F)(F)F)cc3Cl)C2=O)ccc1O	-4	6	-5	1	-21	nt
CCOc1ccc(/C=N/OCC(=O)Nc2ccc3c(c2)OCO3)cc1	-2	5	-2	0	-6	nt
O=C(Nc1ccc(C(=O)O)cc1)Nc1ccc([N+](=O)[O-])cc1	2	-2	-3	3	-6	nt
COc1cc(/C=N/NC(=O)c2c(C)nnn2-c2nonc2N)ccc1O	0	-2	0	-5	17*	5
Oc1cccc2ccc[n+](CC(O)Cn3c4ccccc4c4ccccc43)c12 (stereo not given)	2	5	8	3	19*	-1
CCOc1ccc2ccccc2c1/C=N/NC(=O)CNC(=O)C(c1ccccc1)c1ccccc1	-1	1	0	-1	5	nt
CCCCN1CC(=O)N2[C@H](c3ccc(Cl)cc3)[C@@H]3C(=O)N(CC)C(=O)[C@@H]3[C@]2(C)C1=O	-2	-2	3	-4	1	nt
